The panel holds about 83,000 compounds, 20% with a hit somewhere; the sample as a whole holds those more often.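 The endpoint reported here, percent growth, reads 100 for growth as untreated, 0 for no net growth and -100 for all cells dead.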 A number with no mark means an inactive call. Calls of active or inactive are those of the source. How the source made its calls: active means growth percent below 10; inactive means the rest.

From PubChem BioAssay (NCI) come the findings set out here.

Holding throughout (experiment): NCI-60 one-dose screen, 48 h (100 = growth as untreated, 0 = no growth, -100 = all killed)
Common to all, as to conditions: 10 µM unless noted

The subject of assay [1] is SR leukemia.
Assay [2] deals with RPMI-8226 leukemia.
For assay [3], the system named is OVCAR-5 ovarian.
For assay [4], the system named is OVCAR-4 ovarian.
Assay [5] deals with SK-OV-3 ovarian.
Assay [6] concerns IGROV1 ovarian.
The subject of assay [7] is OVCAR-3 ovarian.
Assay [8] has as its system HS 578T breast.
Assay [9] concerns NCI/ADR-RES ovarian.
Assay [10] deals with T-47D breast.
Assay [11] has as its system BT-549 breast.
Assay [12] relates to MDA-MB-435 melanoma.
Assay [13] deals with SW-620 colon.
Assay [14] relates to MCF7 breast.
Assay [15] concerns HCT-116 colon.
Assay [16] deals with HCC-2998 colon.
For assay [17], the system named is KM12 colon.
Assay [18] has as its system OVCAR-8 ovarian.

As for `CCCCNC(=O)Oc1ccc(/C(=C(\C)c2ccc(Cl)cc2)c2ccc(OCCN3CCCCC3)cc2)cc1`, the growth in assay [1] was 7.74% (active); in assay [2], 73.4%; in assay [3] it was 71.8%; in assay [4], 73.5%; in [5], 68.8%; in assay [6] it was 83.5%. For the same compound, the growth is 80% in assay [7]; 85% in [8]; 85.2% in [9]; 47% in assay [10]; 86.5% in assay [11]; 74.2% in [12]. The growth in [13] is 83.6%; in [14], 32.3%; in assay [15], 53.6%; in assay [16], 87.8%; in assay [17] it was 67.1%.
For the compound `Cc1ccc2c(-c3cc(-c4ccccc4)nc(N)c3C#N)cc(=O)oc2c1`, the growth in [1] is 100%; in [2] it was 101%; in assay [3], 96.9%; in assay [4], 114%; in assay [5], 104%; in assay [7], 106%. Further, the growth is 90.2% in assay [8]; 95.2% in assay [9]; 86% in assay [10]; 75.8% in assay [11]; 106% in assay [12]; 107% in assay [13]. The growth in assay [14] is 100%; in assay [15] it was 87.1%; in assay [16], 96.4%; in assay [17], 97.4%.
Turning to `CC1(C)C2CC1C1(/C=N/NC(N)=S)C(C2)C(C#N)(C#N)C1(C#N)C#N` (stereo unspecified), the growth in assay [1] was 4.63% (active); in [2], 30.4%; in assay [3] it was 126%; in [4], 94.3%; in [5], 103%; in assay [6], 67.1%. The growth in assay [7] is 63.1%; in [8] it was 88.7%; in assay [9], 93.5%; in [10] it was 64.1%; in [11], 96.3%; in assay [12] it was 88.6%. Also, the growth in assay [13] was 50%; in [14] it was 59.2%; in [15] it was 40.7%; in assay [16], 94.1%; in [17], 95.7%.
`COc1ccc(-c2nc3sc(-c4ccc(Cl)cc4)cn3n2)cc1`: the growth in assay [1] is 51.1%; in assay [2] it was 44.9%; in assay [3], 52%; in assay [4] it was -63.3% (active); in assay [5] it was 49.5%; in [6] it was 7.07% (active). Also, the growth in [7] was 24.7%; in [8], 27%; in [10], 54.9%; in [11], 97.6%; in [12], 75%; in assay [13], 59.6%. The growth is 48.9% in assay [14], -16.3% (active) in [15], 78.6% in assay [16] and 54.7% in assay [17].
As to `COc1ccc(-c2nc3sc(-c4ccccc4)cn3n2)cc1`, the growth in assay [1] is 41.2%; in assay [2], 78.6%; in assay [3], 108%; in assay [4], 62.2%; in assay [5], 67.8%; in assay [6] it was 47.8%. The growth in [7] was 58.2%; in assay [8], 59.9%; in assay [9], 34%; in assay [10] it was 34.6%; in assay [11], 73.3%; in assay [12], -8.6% (active). Also, the growth was 35.1% in assay [13]; 25.1% in assay [14]; 40% in assay [15]; 77.3% in assay [16]; 29.5% in assay [17].
Turning to `CCCCCCNC(=O)Oc1ccc(/C(=C(\C)c2ccc(OC)cc2)c2ccc(OCCN3CCCCC3)cc2)cc1`, the growth in assay [1] is 0.84% (active); in assay [2], 44.7%; in [3], 82.6%; in assay [4] it was 63.1%; in assay [5] it was 70%; in [6] it was 53.8%. Besides, the growth in assay [7] was 80.9%; in [8] it was 65.7%; in assay [9], 75.8%; in assay [10], 48%; in [11] it was 70.4%; in assay [12], 66.7%. For the same compound, the growth was 55.3% in assay [13]; 22.7% in assay [14]; 34.5% in assay [15]; 80.6% in assay [16]; 43.5% in assay [17].
Take `O=C1CCC(C(=O)NCCNCCNC(=O)C2CCC(=O)N2)N1` (stereo unspecified): the growth in assay [1] is 103%; in assay [2], 95.8%; in assay [3], 112%; in assay [4], 109%; in [5], 98%; in assay [6], 110%. Also, the growth is 106% in assay [7]; 94.1% in [8]; 105% in assay [9]; 85% in [10]; 81.3% in assay [11]; 104% in assay [12]. In addition, the growth in assay [13] is 94.8%; in assay [14], 98.3%; in assay [15], 87.8%; in assay [16] it was 105%; in [17], 102%.
With `CCCCNC(=O)Oc1ccc(/C(=C(\C)c2ccc(Cl)cc2)c2ccc(OCCN(CC)CC)cc2)cc1`, the growth in [1] is 3.33% (active); in [2], 63.9%; in [3], 73.4%; in assay [4], 69.6%; in assay [5], 75.3%; in [6] it was 81.6%. Further, the growth in [7] is 69.1%; in assay [8], 74.4%; in assay [9], 81.4%; in assay [10], 42.2%; in assay [11], 80.3%; in [12], 66.4%. Moreover, the growth is 79.8% in [13]; 30.1% in assay [14]; 51% in [15]; 80.6% in assay [16]; 68.2% in assay [17].
As for `CCN(CC)CCCNc1nc2ccccc2c2c(=O)c3cc(Cl)ccc3sc12`, the growth in assay [1] is -15.7% (active); in assay [18] it was 61.5%; in assay [3], 75.5%; in assay [4], 45.1%; in assay [5] it was 89.3%; in [6], 50.7%. Besides, the growth in assay [7] was 40.5%; in assay [8], 64.3%; in [9], 74.1%; in assay [10], 61.3%; in assay [11] it was 91.2%; in [12], -4.23% (active). Moreover, the growth in assay [13] is 14.3%; in [14] it was 44.4%; in assay [15] it was 20.2%; in assay [16] it was 26.5%; in assay [17] it was 27%.
